NIH3T3 tox: NIH 3T3 cell cytotoxicity; NIH 3T3 viability, CellTiter-Glo ATP luminescence, 48-72 h; Potency, µM (top dose mostly 96.7 µM), hits mostly inhibitors; AID 1345082; 94,000 compounds, 4.3% hits; note: nearly all actives have a fitted effect of over 55% in size
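ATP-dependent luminescence (CellTiter-Glo) served as the viability signal for NIH 3T3 cells treated with compound for 48 or 72 hr at 37 °C.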
NPR1 antag: antagonists of human natriuretic peptide receptor Npr1; P16066; HEK293 hNpr1 GloSensor cGMP, ANP-stimulated luminescence; Potency, µM (series often up to 46.3 µM), usual class: inhibitors; 76,000 compounds, 1.6% hits; AID 1347048; calls by dose curve; note: nearly all actives have a fitted effect of over 60% in size
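Compound pre-incubated 30 min at room temperature on GloSensor-loaded HEK293 cells stably carrying hNpr1 and the pGS-40F cGMP biosensor. Stimulation uses hNppA at 0.1 nM final; luminescence is taken at baseline and 20 min post-agonist.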
FLuc inh: blocks purified firefly luciferase enzyme activity. P08659. purified P. pyralis luciferase, luminescence, biochemical. Potency, µM (titrated, usually from 115 µM), usual class: inhibitors. 76,000 compounds, 2.5% hits. AID 1347043; note: nearly all actives have a fitted effect of over 65% in size
Target sequence (P08659 whole entry, looked up): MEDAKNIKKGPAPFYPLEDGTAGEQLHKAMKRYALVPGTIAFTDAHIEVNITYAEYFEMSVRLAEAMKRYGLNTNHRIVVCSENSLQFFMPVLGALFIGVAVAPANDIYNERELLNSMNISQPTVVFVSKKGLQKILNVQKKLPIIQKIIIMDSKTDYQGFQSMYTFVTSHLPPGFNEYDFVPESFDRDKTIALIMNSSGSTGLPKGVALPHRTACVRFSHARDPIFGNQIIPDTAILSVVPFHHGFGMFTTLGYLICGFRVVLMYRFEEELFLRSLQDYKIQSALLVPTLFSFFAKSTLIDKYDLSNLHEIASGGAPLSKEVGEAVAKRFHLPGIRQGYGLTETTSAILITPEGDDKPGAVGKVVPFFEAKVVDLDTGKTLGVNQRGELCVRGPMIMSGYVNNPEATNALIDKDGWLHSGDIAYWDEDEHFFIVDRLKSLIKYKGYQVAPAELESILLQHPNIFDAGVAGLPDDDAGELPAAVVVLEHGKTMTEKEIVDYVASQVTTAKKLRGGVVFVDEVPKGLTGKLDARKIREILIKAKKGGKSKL
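Cell-free enzyme assay, 10nM P. pyralis luciferase, luciferin and ATP each at 10uM. Inhibition profiled over a 6-point titration, read as luminescence.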
HEK cytotox: kills HEK 293 cells; Potency, µM (doses to about 115 µM), actives largely listed as inhibitors; 94,000 compounds, 6.6% hits; HEK 293 viability, ATP luminescence (CellTiter-Glo), 48-72 h; note: nearly all actives have a fitted effect of over 60% in size
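Read-out: CellTiter-Glo ATP luminescence. Cells: HEK 293, 250 cells/well. Exposure: 48 or 72 hr, 37 degree Celsius.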
NPR1 antag cnf: confirmation of human Npr1 natriuretic peptide receptor antagonists; shares compounds with NPR1 antag; HEK293 hNpr1 cGMP GloSensor luminescence, ANP-stimulated; Potency, µM (top dose mostly 57.6 µM), usual class: inhibitors; 1,400 compounds, 76% hits; calls by dose curve; note: nearly all actives have a fitted effect of over 70% in size
Npr2 selectivity: antagonizes human Npr2, subtype selectivity check; shares compounds with NPR1 antag; HEK293 hNpr2 GloSensor cGMP luminescence, CNP-stimulated; Potency, µM (titrated, usually from 57.6 µM), hits mostly inhibitors; 1,400 compounds, 67% hits; AID 1347046; calls by dose curve; note: nearly all actives have a fitted effect of over 70% in size
FLuc counter: counter-screen for Npr1 antagonists: firefly luciferase inhibitors; shares compounds with NPR1 antag; purified FLuc enzyme, luminescence, Km substrate; Potency, µM (series often up to 57.6 µM), actives largely listed as inhibitors; 1,400 compounds, 0.7% hits; AID 1347047
GloSensor ctrl: reduces cGMP signal in GloSensor control cells; shares compounds with NPR1 antag; HEK293 GloSensor cGMP, SNP-stimulated, luminescence; Potency, µM (titrated, usually from 57.6 µM), actives largely listed as inhibitors; 1,400 compounds, 69% hits; calls by dose curve; note: nearly all actives have a fitted effect of over 70% in size
Of the large screens only hits and unclear results are named; the others gave an inactive call (follow-up assays come after a bar, where shown). Rows were chosen to be rich in hits. Some 11% of all compounds tested hit in one or more screens of this group. Unless noted, calls come from the whole dose curve; as a rule, active = well fitted curve in the direction sought with a large enough effect; inconclusive = small, poorly fitted or top-dose-only effect, or another doubt; inactive = no such curve, though single readings can be large; an effect the other way counts as inactive or inconclusive.

Cc1ccc(C(=O)N2CCN(c3cc(-c4ccccc4)[nH]n3)CC2)c(C)c1	NIH3T3 tox 45µM, NPR1 antag 11µM, HEK cytotox inconclusive | NPR1 antag cnf 24µM | Npr2 selectivity 24µM | FLuc counter inactive | GloSensor ctrl 22µM
CN1C[C@@H](NS(=O)(=O)c2ccc(F)cc2)C[C@H]1c1nc(-c2cccnc2)no1	none
Cc1cc(F)cc(CN2CCc3nc(C(=O)NCC4CC4)oc3CC2)c1	NIH3T3 tox inconclusive, NPR1 antag 22µM, HEK cytotox inconclusive | NPR1 antag cnf 31µM | Npr2 selectivity 28µM | FLuc counter inactive | GloSensor ctrl 28µM
CC1(COCC2CC2)COc2ccc(C(=O)N3CCOCC3c3cccc(F)c3)cc2N1 (stereo unspecified)	NIH3T3 tox inconclusive, HEK cytotox inconclusive
Cc1cc(Cl)ccc1-c1ccc(CNC2CN(C(=O)OC(C)(C)C)C2)cc1	NIH3T3 tox inconclusive, HEK cytotox inconclusive (no result: NPR1 antag, FLuc inh) | NPR1 antag cnf 22µM | Npr2 selectivity 22µM | FLuc counter inactive | GloSensor ctrl 19µM
O=C1CC2(CCN(C(=O)C3CCN(C(=O)C4CCCC4)CC3)CC2)Oc2ccccc2N1	HEK cytotox inconclusive (no result: NPR1 antag, FLuc inh)
Cc1ccc(OCCC2CCN(C(=O)Cc3ccsc3)C2)cc1 (stereo unspecified)	NIH3T3 tox inconclusive, NPR1 antag inconclusive, HEK cytotox inconclusive
Cc1nn(Cc2ccccc2)c(C)c1[C@@H]1C=C[C@@H](NC(=O)c2ccc3c(c2)OCO3)C1	NIH3T3 tox inconclusive, NPR1 antag 32µM, HEK cytotox 28µM | NPR1 antag cnf 35µM | Npr2 selectivity 35µM | FLuc counter inactive | GloSensor ctrl 35µM
COC(=O)N1CCN(c2ccc3nnc(C)n3n2)CC1	NIH3T3 tox inconclusive (no result: NPR1 antag, FLuc inh)
CN1CCN(C(=O)c2cn3cc(-c4cccnc4)sc3n2)CC1	none (no result: NPR1 antag, FLuc inh)
CCCn1cc(C(=O)NC(C)c2cnn(-c3cccc(F)c3)c2C)c(C)n1 (stereo unspecified)	NPR1 antag 2.8µM, HEK cytotox inconclusive | NPR1 antag cnf 4.3µM | Npr2 selectivity 6.1µM | FLuc counter inactive | GloSensor ctrl 3.1µM
CC1(C)[C@H](Cc2cc(COc3ccccc3)on2)C[C@@H]1NC(=O)c1cccs1	NIH3T3 tox 40µM, NPR1 antag 40µM, HEK cytotox inconclusive | NPR1 antag cnf 35µM | Npr2 selectivity 40µM | FLuc counter inactive | GloSensor ctrl 31µM
COc1ccc(NC(=O)c2nc(C(O)c3ccccc3)oc2C)cn1 (stereo unspecified)	HEK cytotox inconclusive
COC(=O)c1cccc(C(=O)N2CCC(Cc3nc(-c4ccc(F)cc4)no3)CC2)c1	NIH3T3 tox inconclusive, NPR1 antag 7.1µM, HEK cytotox inconclusive | NPR1 antag cnf 6.1µM | Npr2 selectivity 6.9µM | FLuc counter inactive | GloSensor ctrl 5.4µM
Cc1ccc(OCCC2CCN(C(=O)CCCC(=O)n3nc(C)c4ccccc43)C2)cc1 (stereo unspecified)	NIH3T3 tox inconclusive, NPR1 antag 10µM, HEK cytotox 40µM | NPR1 antag cnf 11µM | Npr2 selectivity 14µM | FLuc counter inactive | GloSensor ctrl 11µM
CN(Cc1ccccc1)C(=O)c1ccc2c(c1)NC(C)(COc1cccnc1)CO2 (stereo unspecified)	NPR1 antag 32µM, HEK cytotox inconclusive | NPR1 antag cnf 31µM | Npr2 selectivity 31µM | FLuc counter inactive | GloSensor ctrl 22µM
CN(Cc1cc(C[C@@H]2C[C@H](NS(C)(=O)=O)C2(C)C)no1)c1ccccc1	NIH3T3 tox inconclusive, HEK cytotox inconclusive

Screening results from PubChem BioAssay.
